The nature of experiment [1]: Tanguay_ZF_120hpf_AXIS_legacy: (Legacy) Oregon State University Tanguay Lab 120 Hour Post-fertilization zebrafish Assay for Body Axis Malformation (AID 2283635). The gist of the method: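 Binary scoring of axis defects at 120 hpf under brightfield, fitted positive versus DMSO. Tropical 5D embryos, chorion removed by pronase at 4 hpf, were singly exposed in sealed, dark plates at 28C from 6 hpf; DMSO 0.64% final.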

A short description of experiment [2]: Tanguay_ZF_120hpf_EYE_legacy: (Legacy) Oregon State University Tanguay Lab 120 Hour Post-fertilization zebrafish Assay for Eye Malformation (AID 2283636).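 Note: binary presence or absence of eye malformation scored by brightfield in 120 hpf larvae.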 The gist of the method:
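Dechorionated wild-type Tropical 5D zebrafish embryos were exposed statically from 6 hpf, one per well, to 120 hpf at 28C in sealed, foil-covered plates with 0.64% DMSO. Eye malformation was scored present/absent by brightfield microscopy against DMSO controls.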

A short description of experiment [3]: Tanguay_ZF_120hpf_PE_legacy: (Legacy) Oregon State University Tanguay Lab 120 Hour Post-fertilization zebrafish Assay for Pericardial Edema (AID 2283640). The gist of the method:
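Scoring was binary, by brightfield microscopy at 120 hpf, and skipped where mortality occurred. Wild-type embryos were kept under sealed, foil-covered static exposure at 28C in 0.64% (vol/vol) DMSO.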

Experiment [4] can be described thus: Tanguay_ZF_120hpf_BRAI_legacy: (Legacy) Oregon State University Tanguay Lab 120 Hour Post-fertilization zebrafish Assay for Brain Malformation (AID 2283641). The gist of the method:
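Binary brightfield scoring of brain malformation at 120 hpf in Tropical 5D larvae held under static exposure at 28C (0.64% v/v DMSO), non-mortality endpoints skipped if dead. Positive control: 5uM trimethyltin chloride; fit versus DMSO.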

A short description of experiment [5]: Tanguay_ZF_120hpf_CFIN_legacy: (Legacy) Oregon State University Tanguay Lab 120 Hour Post-fertilization zebrafish Assay for Caudal Fin Malformation (AID 2283649). The gist of the method:
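Binary brightfield scoring of caudal fin defects at 120 hpf after static, light-shielded exposure at 28C from 6 hpf. Tropical 5D embryos, chorion removed with pronase at 4 hpf, final DMSO 0.64%.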

A short description of experiment [6]: Tanguay_ZF_120hpf_PIG_legacy: (Legacy) Oregon State University Tanguay Lab 120 Hour Post-fertilization zebrafish Assay for Pigmentation Malformation (AID 2283650). The procedure, abridged: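 Tropical 5D wild-type zebrafish embryos, dechorionated with pronase at 4 hpf, were exposed singly from 6 hpf to 120 hpf statically at 28C in sealed, dark plates with 0.64% DMSO; pigmentation scored present/absent by brightfield microscopy, fitted against DMSO.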

A short description of experiment [7]: Tanguay_ZF_120hpf_CIRC_legacy: (Legacy) Oregon State University Tanguay Lab 120 Hour Post-fertilization zebrafish Assay for Circulatory Malformation (AID 2283651). The procedure, abridged: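 Using wild-type Tropical 5D zebrafish, we exposed dechorionated embryos from 6 to 120 hpf in embryo medium with 0.64% DMSO. Circulatory defects were scored as present or absent; 5uM trimethyltin chloride served as positive control.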

Read-out in experiment [8]: kallikrein-3 (KLK3), KLK3 (gene 354)
Put plainly: LTEA_HepaRG_KLK3: Life Technologies and Expression Analysis (LTEA) Assay for kallikrein-3 (KLK3) using HepaRG (AID 2283652; active = hit-call score of the fitted dose curve at least 0.9, where 1 is the maximum; inactive = score below 0.9). Particulars: mRNA level, 48 h; actives raise or lower the signal. The procedure, abridged: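 Differentiated human HepaRG cells in serum-free induction medium exposed 48 h in duplicate, eight-point half-log series from 100 uM in 0.5% DMSO. KLK3 mRNA by qRT-PCR, normalised to ACTB, GAPDH, POLR2A; bidirectional fit versus DMSO.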

Read-out in experiment [9]: solute carrier (SLC22A6), SLC22A6 (gene 9356)
Description: LTEA_HepaRG_SLC22A6: Life Technologies and Expression Analysis (LTEA) Assay for solute carrier (SLC22A6) using HepaRG (AID 2283653; active = hit-call score of the fitted dose curve at least 0.9, where 1 is the maximum; inactive = score below 0.9). Particulars: mRNA level, 48 h; actives raise or lower the signal. The procedure:
LTEA_HepaRG is a cell based, multiplexed-readout assay that uses HepaRG, a human liver cell line, with measurements taken at 48 hours after chemical dosing on a 96-well plate.LTEA_HepaRG_SLC22A6 is one of 102 assay component(s) measured in the LTEA HepaRG cell culture assay. It is a marker of NR mediated transport.Data from the assay component LTEA_HepaRG_SLC22A6 was analyzed into 1 endpoint. This assay endpoint, LTEA_HepaRG_SLC22A6, was analyzed with bidirectional fitting relative to DMSO as the negative control and baseline of activity. Using a type of inducible reporter, measures of mRNA induction for gain or loss-of-signal activity can be used to understand regulation of transcription factor activity. To generalize the intended target to other relatable targets, this assay endpoint is annotated to the transporter intended target family, where the subfamily is organic anion transporter.
A total of 1060 chemcials from the ToxCast library were tested in eight-point concentration-response experiments. Cell culture and cytotoxicity assays were conducted at Thermo Fisher Scientific's Custom Services facility (Madison, WI). […] Fluidigm's 96.96 Dynamic ArrayTM (Fluidigm, Amsterdam, the Netherlands) technology was used for gene expression analyses by quantitative reverse transcription polymerase chain reaction (qRT-PCR, performed by Quintiles/Expression Analysis, Durham, NC)89. […]

Results on 23 compounds are retold here after PubChem BioAssay (EPA / NIEHS).

Results filed as inconclusive are left out. Activity calls are given as the source filed them. Rule for the calls, unless noted: active = hit-call score of the fitted dose curve at least 0.9, where 1 is the maximum; inconclusive = response in the unintended direction; inactive = score below 0.9.

As for `c1ccc2c(c1)Nc1ccccc1S2`, the compound was called inactive in experiment [1], in experiment [2], in [3], in experiment [4], in experiment [5] and in [6]. The compound was called inactive in experiment [7].
With `CCCCN(CCCC)SN(C)C(=O)Oc1cccc2c1OC(C)(C)C2`, the call in experiment [1], in [4], in experiment [5], in experiment [6] and in experiment [7] was inactive.
For the compound `Nc1ccc(Cl)cc1`, the outcome in experiment [1], in [2], in experiment [3], in experiment [4], in experiment [5] and in [6] was inactive. The result in experiment [7] was inactive.
For the compound `CCCCCCCc1ccc(O)cc1`, the result in experiment [1], in [2], in experiment [3], in [4], in experiment [6] and in [7] was inactive.
On to `Cc1ccc([N+](=O)[O-])cc1C`, for which the result in experiment [1], in experiment [2], in experiment [3], in experiment [4], in [6] and in [7] was inactive.
As for `O=[N+]([O-])c1ccccc1`, the compound was called inactive in [1], in experiment [2], in [3], in experiment [4], in experiment [5] and in experiment [7].
`CCOc1ccc(C(C)(C)COCc2cccc(Oc3ccccc3)c2)cc1`: the outcome in experiment [2], in experiment [3], in experiment [4], in experiment [5], in experiment [6] and in [7] was inactive.
In the case of `Cc1ccc(O)cc1C`, the compound was classed as inactive in experiment [1], in experiment [2], in [3], in experiment [5], in experiment [6] and in [7].
In the case of `ClC(Cl)c1ccccc1`, the result in experiment [1], in experiment [2], in [3], in [5], in experiment [6] and in [7] was inactive.
Regarding `CCOP(=S)(Oc1ccc([N+](=O)[O-])cc1)c1ccccc1` (stereo unspecified), the result in experiment [1], in experiment [2], in experiment [3], in experiment [4], in [5] and in experiment [7] was inactive.
For the compound `CCNc1nc(Cl)nc(NC(C)(C)C)n1`, the compound was classed as inactive in experiment [4], in experiment [5], in experiment [6] and in experiment [7].
`Nc1cc2c3c(c1)C(c1ccccc1)=N[C@@H](NC(=O)c1cccnc1)C(=O)N3CC2`: the compound was called inactive in [3], in [5], in [6] and in experiment [7].
In the case of `c1nc[nH]n1`, the call in [4], in experiment [5], in experiment [6] and in experiment [7] was inactive.
The term AC50 denotes the concentration giving half of the maximal activity seen. With `CC(C)(C)c1ccc(O)cc1`, the call in [1], in experiment [2], in experiment [3], in experiment [5] and in experiment [7] was inactive. For the same compound, in experiment [6], the AC50 is 25.2 µM (active).
For `[N-]=[N+]=[N-]`, the compound was called inactive in experiment [1], in [2], in experiment [4], in experiment [5], in experiment [6] and in [7].
Consider `Cc1ccc(N)cc1N`, for which the result in experiment [1], in experiment [2], in experiment [3], in experiment [4], in experiment [6] and in [7] was inactive.
In the case of `O=P1(N(CCCl)CCCl)NCCCO1` (stereo unspecified), the call in [1], in experiment [2], in experiment [3], in experiment [4], in experiment [5] and in experiment [6] was inactive. In addition, in experiment [7], the compound was called inactive.
With `CC(C)(C)OOC(C)(C)C`, the compound was classed as inactive in experiment [1], in [2], in experiment [3], in experiment [4], in experiment [5] and in experiment [6]. Besides, the call in experiment [7], in experiment [8] and in experiment [9] was inactive.
Take `ClC(Cl)(Cl)c1ccccc1`: the call in experiment [1], in [2], in experiment [5], in experiment [6] and in [7] was inactive.
Consider `CCCN(CCC)c1c([N+](=O)[O-])cc(C(C)C)cc1[N+](=O)[O-]`, for which the result in experiment [3], in experiment [4] and in experiment [5] was inactive.
As to `CCN(CC)c1ccccc1`, the result in [3], in [4], in experiment [5] and in experiment [7] was inactive.
Regarding `CN(C)C(=O)Cl`, the compound was classed as inactive in experiment [2], in experiment [3], in [4], in experiment [5], in experiment [6] and in [7].
For the compound `CCOS(=O)(=O)OCC`, the result in [1], in experiment [2], in [3], in [4], in experiment [5] and in experiment [7] was inactive.
